PubChem BioAssay AID1159580 (chemical genetic matrix, 2015)
The whole screen tested about 5,500 compounds, of which about 2,000 (36%) were called active. Roughly 18% stayed inconclusive and do not appear here. Rule as the data show it: active = normalized growth mostly below about 0.91 (no sharp cut-off); inconclusive = no clear call, values can overlap the other calls; inactive = mostly above about 0.92. Some of the results follow.

Assay: chemical genetic growth profiling, strain panel (AID 1159580);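 also: tested at 20 µM; growth read once vehicle control cultures reached saturation at 30 °C; 1 = growth at the plate median or of vehicle wells; lower values mean less growth of the strain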
Conditions: growth OD
[1] = S. cerevisiae deletion strains, locus YHR030C, strain SLT2, active compounds read low

Measured: normalized growth

Cc1noc(C)c1C(=O)N1CCOCC1
inactive: S. cerevisiae deletion strains, locus YAL013W, strain DEP1, active compounds read low 1 | S. cerevisiae deletion strains, locus YBR229C, strain ROT2, active compounds read low 0.998 | S. cerevisiae deletion strains, locus YDL101C, strain DUN1, active compounds read low 1 | S. cerevisiae deletion strains, locus YDR150W, strain NUM1, active compounds read low 0.971 | S. cerevisiae deletion strains, locus YEL061C, strain CIN8, active compounds read low 1.01 | S. cerevisiae deletion strains, locus YGR078C, strain PAC10, active compounds read low 1 | [1] 1.07 | S. cerevisiae deletion strains, locus YHR087W, strain rtc3, active compounds read low 1 | S. cerevisiae deletion strains, locus YJR043C, strain POL32, active compounds read low 1 | S. cerevisiae deletion strains, locus YJR075W, strain HOC1, active compounds read low 1 | S. cerevisiae deletion strains, locus YLR039C, strain RIC1, active compounds read low 1.03 | S. cerevisiae deletion strains, locus YLR058C, strain SHM2 (second series), active compounds read low 1 | S. cerevisiae deletion strains, locus YLR085C, strain ARP6, active compounds read low 1.04 | S. cerevisiae deletion strains, locus YLR262C, strain YPT6, active compounds read low 1.01 | S. cerevisiae deletion strains, locus YML094W, strain GIM5, active compounds read low 1.02 | S. cerevisiae deletion strains, locus YMR219W, strain ESC1, active compounds read low 0.993 | S. cerevisiae deletion strains, locus YMR263W, strain SAP30, active compounds read low 0.982 | S. cerevisiae deletion strains, locus YNL153C, strain GIM3, active compounds read low 0.996 | S. cerevisiae deletion strains, locus YNL298W, strain CLA4 (second series), active compounds read low 1.02 | S. cerevisiae deletion strains, locus YNL322C, strain KRE1, active compounds read low 0.995 | S. cerevisiae deletion strains, locus YNR030W, strain Alg12, active compounds read low 1.02 | S. cerevisiae deletion strains, locus YPL055C, strain LGE1, active compounds read low 1 | S. cerevisiae deletion strains, locus YPL241C, strain CIN2, active compounds read low 1.06 | S. cerevisiae deletion strains, locus YPR135W, strain CTF4, active compounds read low 1.02 | S. cerevisiae strains, strain wild type, active compounds read low 1.01

O=Cc1ccccc1O[C@@H]1O[C@H](CO)[C@H](O)[C@@H](O)[C@H]1O
inactive: [1] 1.06 | S. cerevisiae deletion strains, locus YHR079C, strain IRE1, active compounds read low 1.06 | S. cerevisiae deletion strains, locus YJL095W, strain BCK1, active compounds read low 0.996 | S. cerevisiae deletion strains, locus YJR066W, strain TOR1, active compounds read low 0.99 | S. cerevisiae deletion strains, locus YLR113W, strain HOG1, active compounds read low 1.03 | S. cerevisiae deletion strains, locus YNL183C, strain NPR1, active compounds read low 0.992 | S. cerevisiae deletion strains, locus YOR231W, strain MKK1, active compounds read low 1.06 | S. cerevisiae deletion strains, locus YPL256C, strain CLN2, active compounds read low 1.06
